Screening results from PubChem BioAssay.
NSD2 block – blocks human NSD2 histone methyltransferase activity. O96028. NSD2-SET H3K36me1 DELFIA fluorescence, biochemical. inhibition, % at 12.5 µM. 44,000 tested, 0.07% active; in the data active means inhibition above about 54%, passing the limit was not always enough;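 further: inhibitors reduce the monomethyl H3K36 fluorescence signal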
Numbers without * were called inactive. The entries come from a sample that favours hits as a whole.

SMILES	NSD2 block
CCOc1cc(/C=N/NC(=O)c2ccc(C(=O)NO)cc2)ccc1O	18
CCN(CC)CCOc1ccc(/C(=C(\Cl)c2ccccc2)c2ccccc2)cc1	2
O=C(N/N=C/c1ccc(O)cc1O)c1ccccc1O	-6
[N-]=[N+]=Nc1cccc(C(=O)N2CCC3(CC2)C(=O)NCN3c2ccccc2)c1	4
O=C(CSc1nc2ccc(NC(=O)c3ccccc3)cc2s1)Nc1ccccc1C(F)(F)F	-10
COC(=O)C1=COC(OC2OC(CO)C(O)C(O)C2O)C2C1C(O)CC2(C)OC(C)=O (stereo not drawn)	6
CC(C)(C)ONC(=O)c1ccc(-n2cc(C(=O)NO)nn2)cc1	1
O=C(N/N=C/c1ccoc1)c1ccccn1	0
CN(C(=S)SCc1ccccc1)c1ccccc1	30
COc1cc(C2Oc3c(OC)cc(CCCO)cc3C2CO)ccc1O[C@H]1O[C@H](C)[C@@H](O)[C@H](O)[C@@H]1O (stereo partly drawn)	59*
COc1cc([C@H]2OC[C@H]3[C@@H]2CO[C@@H]3c2ccc(O)c(OC)c2)ccc1O	11
O=C(CCCCCC(=O)Nc1ccccc1O)N/N=C/c1ccc([N+](=O)[O-])c(O)c1	7
COc1cc(Br)cc(/C=N/NC(=O)CCCCC(=O)NO)c1O	4
C[C@H](CO)N1C[C@H](C)[C@H](CN(C)Cc2ccc(C(=O)Nc3ccccc3N)cc2)Oc2ccc(NC(=O)Nc3ccc(C(F)(F)F)cc3)cc2CC1=O	-7
CC(C)=CCc1cc(O[C@@H]2O[C@H](CO)[C@@H](O)[C@H](O)[C@H]2O)cc(CC=C(C)C)c1C(O)C(=O)O (stereo partly drawn)	61*
COC(=O)c1cccc(OC(C)C(=O)O)c1 (stereo not drawn)	0
COc1c(-c2ccc(O)cc2)oc2cc(O)cc(O)c2c1=O	-2
C/S(=N\S(=O)(=O)c1cccc2nsnc12)c1ncc(Cl)cc1C(F)(F)F (stereo not drawn)	10
C=CCNC(=O)CSc1nnc(-c2ccc3nonc3c2)n1C	6
COC(=O)CCCCCCC(=O)N/N=C/c1cc(OC)ccc1Br	-1
Cc1sc2ncnc(SCC(=O)Nc3cc(C(F)(F)F)ccc3Cl)c2c1C	-4
COc1cc(C2c3c(cc(OC)c(O)c3OC)CC(CO)C2COC2OC(CO)C(O)C(O)C2O)cc(OC)c1O (stereo not drawn)	76*
C=C(C(=O)O)[C@@H]1CC[C@@]2(C)CC[C@@H](O)C(=C)C2C1 (stereo partly drawn)	-4
COc1cc(C2c3c(cc(OC)c(O)c3OC)CC(CO)C2COC2OCC(O)C(O)C2O)cc(OC)c1O (stereo not drawn)	39
CC(=O)O[C@@H]1CC2C(C)(C)C(=O)C3OC3[C@]2(C)C2CC[C@@]3(C)[C@H](c4ccoc4)OC(=O)C4OC43[C@@]21C (stereo partly drawn)	-2
SMILES	NSD2 block
Cc1ncc2ccccc2c1C#N	7
Cc1ccc(NC2=CC(=O)c3sc(C)nc3C2=O)cc1	74*
CC(C)C12CC1C(C)(O[C@@H]1O[C@H](CO)[C@@H](O)[C@H](O)[C@H]1O)CC2=O (stereo partly drawn)	15
O=C(NO)c1ccc(C(=O)N/N=C/c2ccc(F)cc2)cc1	4
O=c1c(O[C@@H]2O[C@H](CO)[C@H](O)[C@H](O)[C@H]2O)c(-c2ccc(O)cc2)oc2cc(O)cc(O)c12	0
CC(C)(C)/C=N/NC(=O)CCCCCCC(=O)NO	1
O=C(NO)c1ccc(C(=O)N/N=C/c2cccc(O)c2O)cc1	3
C/C(=N\n1c(-c2ccccc2)n[nH]c1=O)c1ccccc1	0
Cc1ccccc1/C=N/NC(=O)CCCCC(=O)NO	-3
O=C(CCCCC(=O)N/N=C/c1ccccc1)NO	-3
Cc1ccc(F)cc1S(=O)(=O)N[C@@H]1CCN(Cc2ccc3c(c2)OCO3)C1	0
CC(=O)O[C@H]1CC[C@H](C)[C@@]2(C)[C@H](OC(C)=O)c3c(C)coc3C(=O)[C@H]12	-1
Cc1ccc2nc(N3CCN(c4cccc(C)c4C)CC3)c(-n3nc(C)cc3C)nc2c1	-6
O=c1c(O[C@@H]2O[C@H](CO)[C@@H](O)[C@H](O)[C@H]2O)c(-c2ccc(O)c(O)c2)oc2cc(O)cc(O)c12	27
O=C(OCc1ccccc1O[C@@H]1O[C@H](CO)[C@@H](O)[C@H](O)[C@H]1O)c1c(O)cccc1O[C@@H]1O[C@H](CO)[C@@H](O)[C@H](O)[C@H]1O	3
CC(C)(C)OC(=O)N1CCC[C@H]1/C=N/NC(=O)CCCCCC(=O)O	7
CN1CCN(Cc2c(O)ccc3c(=O)c(-c4ccc(Cl)cc4Cl)c(C(F)(F)F)oc23)CC1	-5
O=c1c2c3c(sc2ncn1/N=C/c1cc(Br)ccc1O)CCCC3	2
O=c1ccc2ccc(Oc3ncnc4scc(-c5ccc(F)cc5)c34)cc2o1	2
CC(C)Cc1ccc(C(C)c2nc(-c3cccs3)no2)cc1 (stereo not drawn)	4
COC(=O)[C@@H](O)[C@H]1[C@@]2(C)C[C@]3(O)C4[C@@H](O[C@]56CC(=O)O[C@@H](c7ccoc7)[C@@]5(C)CCC([C@]46O)[C@]13C)[C@H]2O (stereo partly drawn)	76*
CC12CC(c3ccoc3)OC(=O)C1CCC1(C)C2C2OC(=O)C1(O)C1OC21 (stereo not drawn)	2
O=c1c(O)c(-c2ccc(O)cc2)oc2cc(OC3O[C@H](CO)[C@@H](O)[C@H](O)[C@H]3O)cc(O)c12 (stereo partly drawn)	27
OC[C@H]1O[C@@H](Oc2ccc3c(c2)OC[C@H]2c4cc5c(cc4O[C@@H]32)OCO5)[C@H](O)[C@@H](O)[C@@H]1O	68*
CC1=C[C@@H](O)[C@H]2C(C)(C)CCC[C@]2(C)[C@@]1(O)CO	-9
SMILES	NSD2 block
Cc1ccc(/C=N/NC(=O)CCCCCC(=O)NO)o1	-2
Cc1ccc(SCc2[nH]n(-c3nc4ccccc4s3)c(=O)c2C=NCc2ccco2)cc1	-8
C[C@@H]1O[C@@H](Oc2cc(O)c3c(=O)c(O[C@@H]4O[C@@H](C)[C@H](O)[C@@H](O[C@@H]5OC[C@@H](O)[C@H](O)[C@H]5O)[C@H]4O[C@@H]4O[C@H](CO)[C@@H](O)[C@H](O)[C@H]4O)c(-c4ccc(O)c(O)c4)oc3c2)[C@H](O)[C@H](O)[C@H]1O	6
O=C(O)c1c(O)cc(OC2OC(CO)C(O)C(O)C2O)cc1/C=C/c1ccccc1 (stereo not drawn)	76*
O=C(CCCCC(=O)N/N=C\c1ccc2c(c1)Cc1ccccc1-2)NO	-5
Clc1nc(Cl)c2cc(Br)ccc2n1	-2
C=C(C(=O)O)C(O)CCC1(C)C2CC3C(C2)C31C (stereo not drawn)	4
COc1cc(O[C@@H]2O[C@H](CO)[C@@H](O)[C@H](O)[C@H]2O)cc(OC)c1OC	-1
O=C(CCc1ccc(O)c(O)c1)C[C@H](CCc1ccc(O)c(O)c1)O[C@@H]1OC[C@@H](O)[C@H](O)[C@H]1O	9
COc1ccc2c(c1)O[C@H]1c3ccc(O)cc3OC[C@@H]21	2
COc1ccc(C(=O)Nc2ccccc2C(=O)N2CCN(CCO)CC2)cc1	-1
